Data reported in PubChem BioAssay (NCI).
The panel holds about 83,000 compounds, 20% with a hit somewhere; the sample as a whole holds those more often.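 Plates (96-well) were seeded with cells, treated with compound at one concentration, and incubated for 48 hours before percent growth was determined.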 The source made the active and inactive calls. Rule for the calls: active = growth percent below 10; inactive = the rest.

Legend:
Experiment in all cases: NCI-60 one-dose screen, 48 h (100 = growth as untreated, 0 = no growth, -100 = all killed)
Conditions in all cases: 10 µM
SN12C renal = system: SN12C renal
UO-31 renal = system: UO-31 renal
TK-10 renal = system: TK-10 renal
ACHN renal = system: ACHN renal
CAKI-1 renal = system: CAKI-1 renal
A498 renal = system: A498 renal
CCRF-CEM leukemia = system: CCRF-CEM leukemia
MOLT-4 leukemia = system: MOLT-4 leukemia
SR leukemia = system: SR leukemia

Measured: growth

CCC(=O)N1C/C(=C/c2ccc(Br)cc2)C(=O)/C(=C/c2ccc(Br)cc2)C1
active: SN12C renal -48.8% | UO-31 renal -95.9% | TK-10 renal -31.2% | ACHN renal -54.9% | CAKI-1 renal -25.9% | A498 renal -66.4% | CCRF-CEM leukemia -12% | MOLT-4 leukemia -15.1% | SR leukemia -35.6%

COc1cc(-c2nc(Nc3nc4ccccc4s3)[nH]c(=O)c2C#N)cc(OC)c1O
inactive: SN12C renal 102% | UO-31 renal 88.1% | TK-10 renal 112% | ACHN renal 102% | CAKI-1 renal 113% | A498 renal 103% | CCRF-CEM leukemia 103% | MOLT-4 leukemia 94.7% | SR leukemia 108%

Cn1c([N+](=O)[O-])cnc1/C=C1\Oc2ccc(Cl)cc2C1=O
inactive: A498 renal 12.3% | SR leukemia 11.6%
active: SN12C renal -10.9% | UO-31 renal -31.9% | TK-10 renal -23% | ACHN renal -2.7% | CAKI-1 renal -22.9% | CCRF-CEM leukemia -11.8% | MOLT-4 leukemia -1.82%

O=C1/C(=C/c2ccc([N+](=O)[O-])s2)Oc2ccccc21
active: SN12C renal -23.1% | UO-31 renal -78.1% | TK-10 renal -21.5% | ACHN renal -55.3% | CAKI-1 renal -26.8% | CCRF-CEM leukemia -13% | MOLT-4 leukemia -6.14% | SR leukemia 7.01%
inactive: A498 renal 97.9%

CC/C(=C(/c1ccc(OCCN(C)C)cc1)c1ccc(OC(=O)CCC(=O)c2c(C)[nH]c(/C=C3\N=C(c4ccc[nH]4)C=C3OC)c2C)cc1)c1ccccc1
active: UO-31 renal 5.9% | CCRF-CEM leukemia 6.12% | MOLT-4 leukemia 3.77% | SR leukemia -21%
inactive: SN12C renal 35.9% | TK-10 renal 21.7% | ACHN renal 30.4% | CAKI-1 renal 18.8% | A498 renal 50.3%

Cn1c(C(N)=O)cc2c1-c1nc(Nc3ccccc3)ncc1CCC2
active: A498 renal -43.8%
inactive: SN12C renal 28% | UO-31 renal 12.5% | TK-10 renal 23.7% | ACHN renal 25.6% | CAKI-1 renal 23.5% | CCRF-CEM leukemia 43.5% | MOLT-4 leukemia 42.3% | SR leukemia 17.3%

COc1ccc(-c2nc(-c3nc4cc(Cl)c(Cl)cc4[nH]3)c3ccccn23)cc1
inactive: SN12C renal 81.8% | UO-31 renal 36% | ACHN renal 28.5% | CAKI-1 renal 43.5% | A498 renal 41.5% | CCRF-CEM leukemia 79.1% | MOLT-4 leukemia 77.3% | SR leukemia 45.6%
active: TK-10 renal 2.57%

C/C(N)=C(\C#N)C(=O)c1ccccc1
inactive: SN12C renal 106% | UO-31 renal 86.4% | TK-10 renal 106% | ACHN renal 105% | CAKI-1 renal 107% | A498 renal 91.5% | CCRF-CEM leukemia 102% | MOLT-4 leukemia 110% | SR leukemia 112%

CCOCC(=O)C(C#N)c1ccc(Cl)c(Cl)c1 (stereo unspecified)
inactive: SN12C renal 97.8% | UO-31 renal 82.8% | TK-10 renal 105% | ACHN renal 91.3% | CAKI-1 renal 90% | A498 renal 91.6% | CCRF-CEM leukemia 86.8% | MOLT-4 leukemia 101% | SR leukemia 88.2%

O=C(N/N=C/c1cc2ccccc2c2ccccc12)c1cc(O)c(O)c(O)c1
inactive: SN12C renal 69.8% | UO-31 renal 39.2% | TK-10 renal 69.2% | ACHN renal 47.2% | CAKI-1 renal 43.7% | A498 renal 106% | CCRF-CEM leukemia 11.3% | MOLT-4 leukemia 35.6%
active: SR leukemia 9.56%

CC(C)(Cl)CCC1=C(Cl)C(=O)c2ccccc2C1=O
active: CCRF-CEM leukemia -33.9% | MOLT-4 leukemia -16.2% | SR leukemia -25.3%
inactive: SN12C renal 79.9% | UO-31 renal 36.5% | TK-10 renal 124% | ACHN renal 26.3% | CAKI-1 renal 96% | A498 renal 27.4%

COc1cc(/C=C2\CCCC3=C2N=C2SC=NN2C3c2cc(OC)c(OC)c(OC)c2)cc(OC)c1OC (stereo unspecified)
active: SN12C renal 7.13% | CAKI-1 renal 9.47% | CCRF-CEM leukemia 2.74% | MOLT-4 leukemia -2.28% | SR leukemia 7.88%
inactive: UO-31 renal 36% | TK-10 renal 17.5% | ACHN renal 15.3% | A498 renal 24.5%

CN(C)C=Nc1cc(Cl)ccc1Cl
inactive: SN12C renal 97.7% | UO-31 renal 100% | TK-10 renal 116% | ACHN renal 109% | CAKI-1 renal 96.5% | A498 renal 105% | CCRF-CEM leukemia 97.4% | MOLT-4 leukemia 108% | SR leukemia 108%

O=C(Nc1cccc(-n2cc(-c3ccncc3)c(-c3cc(O)cc(Cl)c3)n2)c1)Nc1ccc(Cl)c(C(F)(F)F)c1
active: CCRF-CEM leukemia 9.31% | MOLT-4 leukemia -18% | SR leukemia -30.6%
inactive: SN12C renal 34.6% | UO-31 renal 18.5% | TK-10 renal 25.9% | ACHN renal 21.3% | CAKI-1 renal 29.1% | A498 renal 21.5%
